# According to ChEMBL document CHEMBL2218924, “A broad activity screen in support of a chemogenomic map for kinase signalling research and drug discovery” (Biochem J, 2013):
# Key:
# [1] = target: Tyrosine-protein kinase SYK (Homo sapiens) (UniProt P43405); conditions: at 10 µM
# [2] = target: T1, Mitogen-activated protein kinase kinase kinase 7 (Homo sapiens) (UniProt O43318); conditions: at 1 µM
# T1 sequence (whole entry): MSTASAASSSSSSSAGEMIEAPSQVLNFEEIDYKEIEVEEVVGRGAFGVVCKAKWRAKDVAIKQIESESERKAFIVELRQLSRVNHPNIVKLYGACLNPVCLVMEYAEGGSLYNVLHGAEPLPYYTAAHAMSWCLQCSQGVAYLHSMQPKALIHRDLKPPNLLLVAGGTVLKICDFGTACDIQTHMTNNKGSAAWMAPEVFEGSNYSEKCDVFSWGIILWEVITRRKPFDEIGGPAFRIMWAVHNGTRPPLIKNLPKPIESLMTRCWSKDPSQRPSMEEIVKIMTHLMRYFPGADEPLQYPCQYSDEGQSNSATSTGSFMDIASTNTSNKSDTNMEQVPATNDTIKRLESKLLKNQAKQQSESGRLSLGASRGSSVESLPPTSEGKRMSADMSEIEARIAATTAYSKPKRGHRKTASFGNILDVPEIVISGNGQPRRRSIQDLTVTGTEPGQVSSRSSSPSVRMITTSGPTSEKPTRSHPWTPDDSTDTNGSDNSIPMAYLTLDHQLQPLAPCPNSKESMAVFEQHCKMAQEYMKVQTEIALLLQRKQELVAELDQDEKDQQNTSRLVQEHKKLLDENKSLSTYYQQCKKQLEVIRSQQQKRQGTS
# [3] = target: T1, Mitogen-activated protein kinase kinase kinase 7 (Homo sapiens); conditions: at 10 µM
# [4] = target: T2, Serine/threonine-protein kinase TAO1 (Homo sapiens) (UniProt Q7L7X3); conditions: at 1 µM
# T2 sequence (whole entry): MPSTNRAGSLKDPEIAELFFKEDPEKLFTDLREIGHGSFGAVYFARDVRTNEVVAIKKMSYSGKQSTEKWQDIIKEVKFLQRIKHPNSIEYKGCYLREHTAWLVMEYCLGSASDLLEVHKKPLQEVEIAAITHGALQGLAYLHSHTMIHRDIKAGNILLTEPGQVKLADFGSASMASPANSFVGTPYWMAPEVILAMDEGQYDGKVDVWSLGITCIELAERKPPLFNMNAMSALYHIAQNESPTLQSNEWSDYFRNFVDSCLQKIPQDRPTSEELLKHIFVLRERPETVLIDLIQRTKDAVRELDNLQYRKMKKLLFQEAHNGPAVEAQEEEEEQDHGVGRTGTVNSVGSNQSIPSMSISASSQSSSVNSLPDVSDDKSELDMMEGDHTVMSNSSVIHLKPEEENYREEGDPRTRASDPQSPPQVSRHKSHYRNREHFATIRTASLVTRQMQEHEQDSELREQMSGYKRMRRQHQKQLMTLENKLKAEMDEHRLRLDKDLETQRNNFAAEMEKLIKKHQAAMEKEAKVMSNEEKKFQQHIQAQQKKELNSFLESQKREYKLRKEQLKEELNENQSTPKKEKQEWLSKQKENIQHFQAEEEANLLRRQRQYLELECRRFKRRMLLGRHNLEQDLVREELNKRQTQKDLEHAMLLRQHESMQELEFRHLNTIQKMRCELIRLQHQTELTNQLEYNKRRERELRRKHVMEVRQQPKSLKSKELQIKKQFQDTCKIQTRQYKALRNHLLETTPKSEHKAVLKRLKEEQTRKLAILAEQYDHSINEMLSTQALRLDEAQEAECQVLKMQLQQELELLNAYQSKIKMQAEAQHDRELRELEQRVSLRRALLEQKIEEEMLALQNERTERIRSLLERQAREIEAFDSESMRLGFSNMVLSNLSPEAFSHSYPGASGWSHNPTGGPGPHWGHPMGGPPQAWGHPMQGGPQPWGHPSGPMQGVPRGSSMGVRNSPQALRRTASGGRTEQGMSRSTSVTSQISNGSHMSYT
# [5] = target: T2, Serine/threonine-protein kinase TAO1 (Homo sapiens); conditions: at 10 µM
# [6] = target: T3, Serine/threonine-protein kinase TAO2 (Homo sapiens) (UniProt Q9UL54); conditions: at 1 µM
# T3 sequence (whole entry): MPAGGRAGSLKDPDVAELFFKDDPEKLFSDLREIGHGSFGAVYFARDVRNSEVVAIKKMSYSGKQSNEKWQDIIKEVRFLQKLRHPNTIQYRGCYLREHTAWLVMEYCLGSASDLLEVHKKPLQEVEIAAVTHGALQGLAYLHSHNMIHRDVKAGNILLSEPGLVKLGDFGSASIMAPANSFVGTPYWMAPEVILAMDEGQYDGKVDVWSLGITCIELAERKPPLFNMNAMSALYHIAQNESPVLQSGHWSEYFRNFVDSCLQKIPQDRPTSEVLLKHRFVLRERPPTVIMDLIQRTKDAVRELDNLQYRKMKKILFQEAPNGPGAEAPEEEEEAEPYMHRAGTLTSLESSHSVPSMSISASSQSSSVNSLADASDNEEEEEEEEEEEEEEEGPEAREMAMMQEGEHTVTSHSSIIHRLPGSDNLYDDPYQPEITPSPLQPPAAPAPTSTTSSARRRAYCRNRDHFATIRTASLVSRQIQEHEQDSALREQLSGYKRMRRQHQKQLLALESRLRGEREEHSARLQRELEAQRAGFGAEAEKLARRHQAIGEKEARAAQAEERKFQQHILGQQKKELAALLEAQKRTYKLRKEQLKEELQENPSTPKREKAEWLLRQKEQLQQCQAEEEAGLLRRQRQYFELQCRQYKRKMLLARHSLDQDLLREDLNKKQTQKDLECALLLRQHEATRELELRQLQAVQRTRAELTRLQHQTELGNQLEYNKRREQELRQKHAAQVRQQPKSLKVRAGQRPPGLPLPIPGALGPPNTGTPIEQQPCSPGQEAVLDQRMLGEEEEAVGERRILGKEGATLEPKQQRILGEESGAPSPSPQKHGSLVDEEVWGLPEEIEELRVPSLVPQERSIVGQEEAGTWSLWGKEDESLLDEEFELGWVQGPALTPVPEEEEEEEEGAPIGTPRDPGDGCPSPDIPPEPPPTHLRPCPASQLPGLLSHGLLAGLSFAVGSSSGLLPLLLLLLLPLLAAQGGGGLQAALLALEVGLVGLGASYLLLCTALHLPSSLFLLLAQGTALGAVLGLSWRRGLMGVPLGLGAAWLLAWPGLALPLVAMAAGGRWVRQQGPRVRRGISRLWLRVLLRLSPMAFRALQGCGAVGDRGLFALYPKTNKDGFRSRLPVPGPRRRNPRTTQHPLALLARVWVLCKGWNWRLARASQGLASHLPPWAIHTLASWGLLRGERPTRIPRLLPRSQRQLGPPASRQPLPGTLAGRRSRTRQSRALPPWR
# [7] = target: T3, Serine/threonine-protein kinase TAO2 (Homo sapiens); conditions: at 10 µM
# [8] = target: T4, Serine/threonine-protein kinase TAO3 (Homo sapiens) (UniProt Q9H2K8); conditions: at 1 µM
# T4 sequence (whole entry): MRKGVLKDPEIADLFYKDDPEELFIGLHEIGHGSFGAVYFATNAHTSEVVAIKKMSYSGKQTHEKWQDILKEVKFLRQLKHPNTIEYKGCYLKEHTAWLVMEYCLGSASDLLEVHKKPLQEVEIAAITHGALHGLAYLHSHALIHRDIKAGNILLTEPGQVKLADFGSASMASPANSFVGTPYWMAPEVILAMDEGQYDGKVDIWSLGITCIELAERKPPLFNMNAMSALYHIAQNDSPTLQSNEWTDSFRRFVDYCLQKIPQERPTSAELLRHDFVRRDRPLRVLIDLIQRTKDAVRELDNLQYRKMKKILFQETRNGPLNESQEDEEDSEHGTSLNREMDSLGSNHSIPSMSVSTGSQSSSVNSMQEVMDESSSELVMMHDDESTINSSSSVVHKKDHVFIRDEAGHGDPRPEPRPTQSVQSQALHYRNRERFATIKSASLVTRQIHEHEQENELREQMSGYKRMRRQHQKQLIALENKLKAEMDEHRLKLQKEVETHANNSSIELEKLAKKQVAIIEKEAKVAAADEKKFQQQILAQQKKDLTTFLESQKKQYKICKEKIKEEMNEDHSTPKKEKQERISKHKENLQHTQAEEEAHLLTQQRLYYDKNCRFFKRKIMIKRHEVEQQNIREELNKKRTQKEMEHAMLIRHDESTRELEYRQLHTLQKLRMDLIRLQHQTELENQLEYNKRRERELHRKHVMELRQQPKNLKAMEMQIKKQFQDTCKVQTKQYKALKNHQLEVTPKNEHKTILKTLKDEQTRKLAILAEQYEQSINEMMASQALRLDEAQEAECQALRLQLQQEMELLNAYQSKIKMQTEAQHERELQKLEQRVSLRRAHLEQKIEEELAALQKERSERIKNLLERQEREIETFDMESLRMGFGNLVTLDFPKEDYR
# [9] = target: T4, Serine/threonine-protein kinase TAO3 (Homo sapiens); conditions: at 10 µM
# [10] = target: T5, Serine/threonine-protein kinase TBK1 (Homo sapiens) (UniProt Q9UHD2); conditions: at 1 µM
# T5 sequence (whole entry): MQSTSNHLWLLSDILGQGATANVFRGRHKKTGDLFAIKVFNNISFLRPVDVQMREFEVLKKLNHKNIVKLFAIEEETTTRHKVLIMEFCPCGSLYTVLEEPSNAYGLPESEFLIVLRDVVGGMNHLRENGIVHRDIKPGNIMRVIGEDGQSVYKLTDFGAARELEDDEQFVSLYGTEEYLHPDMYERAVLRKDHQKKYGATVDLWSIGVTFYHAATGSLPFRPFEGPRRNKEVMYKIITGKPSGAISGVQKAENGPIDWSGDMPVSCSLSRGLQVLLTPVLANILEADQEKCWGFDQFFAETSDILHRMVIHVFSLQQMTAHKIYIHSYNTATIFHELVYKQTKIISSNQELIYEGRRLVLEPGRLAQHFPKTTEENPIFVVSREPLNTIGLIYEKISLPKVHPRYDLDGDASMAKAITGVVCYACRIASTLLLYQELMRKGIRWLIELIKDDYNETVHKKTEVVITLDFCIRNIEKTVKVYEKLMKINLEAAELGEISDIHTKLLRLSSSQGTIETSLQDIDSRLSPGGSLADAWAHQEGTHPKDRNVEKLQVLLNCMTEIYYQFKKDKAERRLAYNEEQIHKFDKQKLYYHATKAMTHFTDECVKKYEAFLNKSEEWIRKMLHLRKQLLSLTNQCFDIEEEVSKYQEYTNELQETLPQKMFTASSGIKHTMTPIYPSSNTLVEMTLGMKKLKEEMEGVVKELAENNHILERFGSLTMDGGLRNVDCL
smiles,measurement,setting,value
CC[n+]1c(/C=C/N(C)c2ccccc2)n(-c2ccccc2)c2ccc(-c3nc4ccccc4s3)cc21,residual activity,[1],46%
same,residual activity,[2],100%
same,residual activity,[3],102%
same,residual activity,[4],93%
same,residual activity,[5],78%
same,residual activity,[6],100%
same,residual activity,[7],60%
same,residual activity,[8],95%
same,residual activity,[9],62%
same,residual activity,[10],104%
